HEK293 tox: qHTS of GLP-1 Receptor Inverse Agonists: Cytotox Screen | AID 624418, 2012 | hit rate 0.13% among 410,000 | Potency, µM (highest dose often 38.3 µM), most hits filed as inhibitors | HEK293 cAMP-luciferase reporter cells, luminescence, 24 h;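 also: loss of luciferase light is scored as toxicity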
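Step one: seed cells (200 cells/uL, DMEM with 10% Nu serum, 1% pen-strep). Step two: 12-hour incubation at 37 deg C. Step three: pin 23 nL compound, incubate 24 hr. Step four: add luciferase reagent, read luminescence 12 min later.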
GLP1R inv ag: qHTS of GLP-1 Receptor Inverse Agonists (Inhibition Mode) | hit rate 1.6% among 410,000 | Potency, µM (series often up to 38.3 µM), usual class: inhibitors | HEK293 GLP-1R CRE-luciferase, luminescence, 24 h; GLP-1R form is constitutively active; also: nearly all actives have a fitted effect of over 55% in size
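HEK293 cells stably co-expressing constitutively active GLP-1R and a cAMP-responsive luciferase reporter were seeded in DMEM with 10% Nu serum, given compounds after 12 h, and incubated 24 h at 37 deg C. Luminescence was then read.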
GLP1R ag: qHTS of GLP-1 Receptor Agonists; hit rate 0.007% among 380,000; Potency, µM (series often up to 45.6 µM), usual class: activators; HEK293 GLP-1R CRE-luciferase, luminescence, 4-6 h; cells express a hypersensitive GLP-1R form
D3 ag: qHTS of D3 Dopamine Receptor Agonist: qHTS | D(3) dopamine receptor (Homo sapiens), P35462 | D3R DiscoveRx beta-arrestin cells, luminescence, 90 min | max activation, % | hit rate 0.58% among 410,000 | AID 652048, 2013; in the data active = max activation above about 30%
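Agonist mode: compounds and dopamine controls were applied to plated cells for 90 min at 37 degrees C after an overnight attachment at 1500 cells/well. Luminescent read-out followed 30 - 60 minutes at room temperature with DiscoveRx detection reagent.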
DRD3 antagonist: qHTS of D3 Dopamine Receptor Antagonist: qHTS. D(3) dopamine receptor (Homo sapiens), P35462. D3R cells, DiscoveRx beta-arrestin luminescence, antagonist mode; active compounds read low. hit rate 2.5% among 360,000. max response, negative = inhibition, %. AID 652054, 2013; in the data active = max response below about -50%; inconclusive = no clear call, values can overlap the other calls
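Cells plated overnight at 1500 cells/well, then exposed to library compounds with dopamine controls for 90 minutes at 37 degrees C. DiscoveRx reagent added for 30–60 minutes at room temperature; luminescence read, quantitative HTS format.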
ClpP mod: qHTS Assay for Activators of ClpP; purified B. subtilis ClpP, FRET peptide cleavage, 20 min; Potency, µM (doses to about 57.5 µM); hit rate 1.9% among 340,000; active = well fitted falling curve with a large enough effect; inconclusive = small, poorly fitted or top-dose-only effect; inactive = no such curve, though single readings can be large or run the other way; also: the source files actives as falling curves though it sought activators and does not explain the sign; nearly all actives have a fitted effect of over 65% in size
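FRET quenching reversal measured ClpP activation: 10 microg/mL B. subtilis ClpP at pH 8 with the FRET-FV decapeptide, read at 430 nm after 320 nm excitation. The 20-min minus 0-min signal was scaled between DMSO/no-enzyme wells and ADEP (5.8 microM final).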
Numbers stand for hits; - = inactive; ? = inconclusive; . = no result shown; ! = not confirmed by another sample. Hits are enriched below; roughly 5.7% of the tested compounds scored in any of these assays. Unless noted, calls follow the shape of the dose curve; as a rule, active = well fitted curve in the direction sought with a large enough effect; inconclusive = small, poorly fitted or top-dose-only effect, or another doubt; inactive = no such curve, though single readings can be large; an effect the other way counts as inactive or inconclusive.

SMILES	HEK293 tox	GLP1R inv ag	GLP1R ag	D3 ag	DRD3 antagonist	ClpP mod
CC(=O)c1ccc(Nc2cc(C)nc3c(C)cc(C)cc23)cc1	?	8.91µM	-	-	-	.
COc1ccc(C(=O)c2sc(NC(C)C)nc2N)cc1OC	-	-	-	-	-	25µM
O=C(CSc1nncn2c1cc1sccc12)Nc1ccc(Br)cc1F	-	-	.	-	.	-
O=C(Nc1ccc(Cl)cn1)c1cccnc1	-	-	-	-	-51	-
Cc1cc2c(NCCc3ccccc3)ncnc2s1	-	?	-	-	-	.
COc1cccc(N2CC(NC(=O)Cc3cccs3)CC2=O)c1 (stereo not drawn)	-	-	.	-	.	-
COc1ccc(-c2noc(-c3nnn(-c4ccc(C(C)C)cc4)c3C)n2)cc1OC	-	-	.	36	.	-
COCCCn1c(-c2ccc(Cl)cc2)n[nH]c1=S	-	-	-	-	?	-
COc1cccc(N2CCN(c3ncnc4c3cnn4-c3ccc(C)cc3C)CC2)c1	?	?	-	38.8	-	-
CCOc1ccc(CNC(=O)c2cnc3sc(N4CCOCC4)nn3c2=O)cc1OC	-	-	.	-	.	28µM
CCOC(=O)c1ccccc1N=N/C(C(C)=O)=C(/C)O	-	-	-	-	-	28µM
COc1ccc(NC(=O)C2CCN(S(=O)(=O)c3ccc4[nH]c(=O)ccc4c3)CC2)c(OC)c1	-	-	-	-	.	-
C=CCn1c(=N)c(C(=O)NCCCOC)cc2c(=O)n3cc(C)ccc3nc21	-	-	-	-	-	-
Cc1ccc(CNC(=O)CCC(=O)N2CC(C)Oc3ccc(Cl)cc32)cc1 (stereo not drawn)	-	?	-	-	-	-
COc1ccc(-c2nc3c(c(=O)[nH]c(=O)n3Cc3ccccc3)n2C)cc1	-	-	-	-	-	35µM
Cc1ccc(S(=O)(=O)Nc2ccc(Nc3nccn4c(-c5cccc(OC(F)(F)F)c5)cnc34)cc2)cc1	-	?	-	-	-	31.6µM
Cc1ccc2nc(N(CCCN(C)C)C(=O)c3cc(-c4cccs4)nc4ccccc34)sc2c1	?	2.51µM	-	-	-	-
COc1cc(OC)cc(C(=O)NC2CCCN(Cc3ccc(Cl)cc3)C2)c1 (stereo not drawn)	-	11.2µM	-	-	-	-
Cc1cccc2cc(C#N)c(NCCNS(=O)(=O)c3ccc4c(c3)OCCO4)nc12	-	-	-	-	-	31.6µM
Cc1ccccc1Cn1nnc2c(=O)[nH]c(C3CCCN(C(=O)c4ccc(F)cc4)C3)nc21 (stereo not drawn)	-	-	.	-	.	-
Cc1ccc(Cl)cc1NC(=O)Cn1c(=O)n(Cc2ccccc2)c(=O)c2oc3ccccc3c21	-	-	.	-	.	-
CC(C)CC1Nc2ncnc(N3CCOCC3)c2N(Cc2ccccc2)C1=O (stereo not drawn)	-	-	-	60!	-	-
Cc1ccc(NS(=O)(=O)c2cc([N+](=O)[O-])ccc2NNC(=S)Nc2cc(C)ccc2C)c(C)c1	11µM	?	-	-	-	-
COc1ccc(-c2ccccc2)cc1NCc1ccc(OC)c(OC)c1	-	-	-	-	-	28µM
Cc1cccc(C)c1NC(=O)CSc1nc(C)c(CC(=O)c2ccc(Br)cc2)c(C)c1C#N	-	-	-	-	-	28µM
Cc1cc(C)c(NC(=O)C(=O)NCCc2csc(-c3ccc(F)cc3)n2)c(C)c1	-	?	.	-	.	-
CCN1C(=O)[C@H]2[C@H]3[C@H](O)[C@H](O)CC(=O)[C@@H]3CC[C@H]2C1=O	.	.	.	.	.	-
N#CC1(Nc2ccc3ccccc3c2)CCCC1	-	-	-	-	-	.

Compound activity (PubChem BioAssay)
